Growth data for seven compounds are collected here from PubChem BioAssay (NCI).

Holding throughout (assay): NCI-60 one-dose screen, 48 h (100 = growth as untreated, 0 = no growth, -100 = all killed)
Conditions in all cases: 10 µM unless noted

In assay [1] the test system is DU-145 prostate.
Assay [2] has as its system K-562 leukemia.
In assay [3] the test system is MALME-3M melanoma.
The test system of assay [4] is MDA-MB-231 breast.
Assay [5] concerns RXF 393 renal.
Assay [6] has as its system SF-268 CNS.
Assay [7] concerns SF-295 CNS.
For assay [8], the system named is SF-539 CNS.
For assay [9], the system named is UACC-257 melanoma.
For assay [10], the system named is M14 melanoma.
In assay [11] the test system is HCT-15 colon.
Assay [12] relates to HT29 colon.
Assay [13] concerns SNB-75 CNS.
For assay [14], the system named is SNB-19 CNS.
The subject of assay [15] is U251 CNS.
Assay [16] concerns PC-3 prostate.
The subject of assay [17] is SK-MEL-5 melanoma.
Assay [18] deals with UACC-62 melanoma.
Assay [19] concerns LOX IMVI melanoma.
For assay [20], the system named is SK-MEL-28 melanoma.

This is part of a sample that, as a whole, favours compounds with a hit. Of some 83,000 tested, about 20% had one in any assay.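 Cell lines were cultured in 96-well plates, exposed to a single compound concentration, and assessed for percent growth 48 hours later.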 A number with no mark means an inactive call. Activity calls are given as the source filed them. How the source made its calls: active means growth percent below 10; inactive means the rest.

As for `Nc1cc(NN=C(c2ccc(O)cc2)c2ccc(O)cc2)c([N+](=O)[O-])cc1[N+](=O)[O-]`, the growth is 91.3% in [1]; 78.4% in assay [2]; 105% in assay [3]; 54.4% in [4]; -69.9% (active) in [5]; 81.8% in [6]. Moreover, the growth in [7] was 75.8%; in assay [8], -55.3% (active); in assay [9], -60.6% (active); in [10], -52.9% (active); in assay [11], 4.01% (active); in assay [12], 98.4%. In addition, the growth in [13] is 78.2%; in [14] it was -22.6% (active); in assay [15], 4.49% (active); in [16], 64.2%; in [17], -85.4% (active); in assay [18], 42.3%. For the same compound, the growth is -32.5% (active) in assay [19] and 80.8% in assay [20].

For the compound `COc1ccc2nc3ccccc3c(NCCNCCO)c2c1`, the growth in [1] is -31.2% (active); in assay [2], 18.9%; in assay [3], -65.5% (active); in assay [4], -18.9% (active); in assay [5], -63% (active); in assay [6], -27.9% (active). Further, the growth in assay [7] was -18.4% (active); in [8], -11.1% (active); in assay [9], -50% (active); in assay [10], -87.3% (active); in assay [11], 19.6%; in assay [12], -11.9% (active). In addition, the growth was -53.2% (active) in [13]; 1.53% (active) in [14]; 6.95% (active) in assay [15]; 4.92% (active) in assay [16]; -32.9% (active) in assay [17]; -70.2% (active) in [18]. Further, the results for the growth in [19] and in [20] were -52.2% (active) and -70.4% (active), respectively.

As for `CCOc1cccc2c(NC(C)CCCN(CC)CC)c(C)cnc12` (stereo not given), the growth in assay [1] was 110%; in [2] it was 101%; in assay [3] it was 116%; in assay [4] it was 78.7%; in assay [5], 102%; in assay [6] it was 87.6%. The growth in [7] is 109%; in assay [8] it was 102%; in assay [9], 108%; in [10], 104%; in assay [11] it was 99.1%; in assay [12] it was 85.1%. The growth in assay [13] is 67.9%; in assay [14], 102%; in [15] it was 103%; in assay [16], 85.9%; in assay [17], 108%; in assay [18], 108%. Further, the growth in assay [19] is 90.2%; in assay [20] it was 126%.

As for `O=c1[nH]c(CN2CCN(c3cccc(Cl)c3)CC2)nc2cc(Cl)ccc12`, the growth in assay [1] is 101%; in assay [2], 97.9%; in [3] it was 108%; in assay [4], 104%; in [5], 90.3%; in assay [6], 99.3%. Also, the growth is 100% in [7]; 94.2% in assay [8]; 59.9% in [9]; 89.1% in assay [10]; 94.4% in [11]; 106% in [12]. Further, the growth was 80.5% in assay [13]; 91.3% in [14]; 94.6% in assay [15]; 90.6% in assay [16]; 99.4% in assay [17]; 93.8% in assay [18]. For the same compound, the growth is 92.5% in assay [19] and 102% in assay [20].

As for `C=C(C)[C@@H]1CC[C@]2(C(=O)NCCNCCNC(=O)OC(C)(C)C)CC[C@]3(C)[C@H](CC[C@@H]4[C@@]5(C)CCC(=O)C(C)(C)[C@@H]5CC[C@]43C)[C@@H]12`, the growth is 53.5% [100 µM] in assay [1]; 38.1% [100 µM] in assay [2]; 64.3% [100 µM] in assay [3]; -33.8% [100 µM] (active) in assay [4]; 35.9% [100 µM] in [5]; 49.8% [100 µM] in assay [6]. Besides, the growth in assay [7] is 32% [100 µM]; in assay [8], 50.1% [100 µM]; in [9], 36.9% [100 µM]; in [10] it was 54.1% [100 µM]; in assay [11] it was 50.4% [100 µM]; in assay [12], 23.7% [100 µM]. Moreover, the growth in assay [13] is 23.9% [100 µM]; in assay [14], 47.8% [100 µM]; in assay [15] it was 27.9% [100 µM]; in assay [16], 19.1% [100 µM]; in assay [17], -8.44% [100 µM] (active); in [18], 48.2% [100 µM]. In addition, the figures for the growth in assay [19] and in assay [20] were 39.6% [100 µM] and 56.3% [100 µM], respectively.

Take `COc1cc(NN=C(c2ccc(O)cc2)c2ccc(O)cc2)c([N+](=O)[O-])cc1[N+](=O)[O-]`: the growth was 90.5% in assay [1]; 109% in [2]; 120% in [3]; 91.9% in [4]; -34.4% (active) in assay [5]; 72.3% in assay [6]. Moreover, the growth in assay [7] is 112%; in assay [8] it was 5.64% (active); in assay [9], -14.4% (active); in [10], -15.9% (active); in assay [11], 35%; in assay [12] it was 98.1%. Besides, the growth in assay [13] was 98.4%; in assay [14], -4.74% (active); in assay [15] it was 40.5%; in assay [16], 73.1%; in assay [17], 14.3%; in assay [18] it was 73.9%. Also, the growth in [19] was 34.4%; in [20], 81%.

With `CC1(C)S[C@@H]2[C@H](NC(=O)[C@H](C(=O)O)c3cccs3)C(=O)N2[C@H]1C(=O)O`, the growth was 123% in assay [1]; 105% in [2]; 103% in assay [3]; 126% in assay [4]; 116% in assay [5]; 110% in assay [6]. The growth was 98.4% in assay [7]; 100% in assay [8]; 96.2% in [9]; 102% in assay [10]; 98.7% in assay [11]; 102% in assay [12]. For the same compound, the growth is 104% in [13]; 105% in assay [14]; 94.4% in assay [15]; 99.2% in assay [16]; 106% in [17]; 102% in assay [18]. In addition, the growth was 99.4% in assay [19] and 116% in assay [20].
